Here are results for 23 molecules from PubChem BioAssay (Tox21).

Test [1] in a line: qHTS assay to identify small molecule antagonists of the thyroid receptor (TR) signaling pathway (AID 743065). Also: nearly all actives have a fitted effect of over 55% in size. Also: potency is read from the fitted curve at half-maximal effect. The method in brief: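 GH3.TRE-Luc rat pituitary cells carrying two TR response elements driving luciferase were plated for 4 h, given compound plus 1 nM T3 (final), and incubated 23.5 h at 37 C. ONE-Glo luminescence measured reporter inhibition; CellTiter-Fluor fluorescence tracked cytotoxicity.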
(Quantitative high-throughput screening tests each substance at several concentrations.)

The subject of test [2] is thyroid hormone receptor (rat, GH3 cells). The test is described as follows: qHTS assay to identify small molecule agonists of the thyroid receptor (TR) signaling pathway (AID 743066; calls by dose curve).
The target of test [3] is Estrogen receptor (Homo sapiens) (UniProt P03372). The test is described as follows: qHTS assay to identify small molecule antagonists of the estrogen receptor alpha (ER-alpha) signaling pathway (AID 743069; active = well fitted curve in the direction sought with a large enough effect in the signal ratio in the repeat runs, not every such curve was filed as active; inconclusive = weak or mixed curves, or effect the other way; inactive = no such curve, though single readings can be large or run the other way; the % refers to the signal ratio). The procedure, abridged:
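Estradiol-stimulated ER-alpha-UAS-bla HEK293 cells, 18 hr compound exposure at 37C. LiveBLAzer B/G substrate, 2 hr RT, fluorescence read.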

Test [4] can be described thus: qHTS assay to identify small molecule antagonists of the estrogen receptor alpha (ER-alpha) signaling pathway - cell viability counter screen (AID 743074; calls by dose curve;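 also: HEK293 cells carrying ER-alpha-UAS-bla reporter stimulated with 17beta-estradiol; nearly all actives have a fitted effect of over 45% in size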).
Test [5] concerns the target Estrogen receptor (Homo sapiens) (UniProt P03372). The test is described as follows: qHTS assay to identify small molecule agonists of the estrogen receptor alpha (ER-alpha) signaling pathway (AID 743075; calls by dose curve;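 also: HEK293 GripTite cells with ER-alpha and UAS-driven beta-lactamase reporter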; also: potency is read from the fitted curve at half-maximal effect).
A short description of test [6]: qHTS assay to identify small molecule antagonists of the estrogen receptor alpha (ER-alpha) signaling pathway using the BG1 cell line - cell viability counter screen (AID 743081).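 Also: compound given together with 17beta-estradiol as the ER stimulus; nearly all actives have a fitted effect of over 45% in size.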
The next test addresses Aromatase (Homo sapiens) (UniProt P11511). The test is described as follows: qHTS assay to identify aromatase inhibitors (AID 743083). Also: nearly all actives have a fitted effect of over 55% in size. Also: potency is read from the fitted curve at half-maximal effect.
Test [7] in a line: qHTS assay to identify aromatase inhibitors - cell viability counter screen (AID 743084).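 Also: cells stimulated with testosterone during compound exposure; nearly all actives have a fitted effect of over 55% in size.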
The target in test [8] is Estrogen receptor (Homo sapiens) (UniProt P03372). The test is described as follows: qHTS assay to identify small molecule agonists of the estrogen receptor alpha (ER-alpha) signaling pathway using the BG1 cell line (AID 743079). Also: nearly all actives have a fitted effect of over 20% in size. Also: potency is read from the fitted curve at half-maximal effect. To be noted: BG1Luc4E2 cells, ERE-luciferase agonist, 22 h.
Chain of Estrogen receptor (Homo sapiens) (P03372 whole entry, looked up): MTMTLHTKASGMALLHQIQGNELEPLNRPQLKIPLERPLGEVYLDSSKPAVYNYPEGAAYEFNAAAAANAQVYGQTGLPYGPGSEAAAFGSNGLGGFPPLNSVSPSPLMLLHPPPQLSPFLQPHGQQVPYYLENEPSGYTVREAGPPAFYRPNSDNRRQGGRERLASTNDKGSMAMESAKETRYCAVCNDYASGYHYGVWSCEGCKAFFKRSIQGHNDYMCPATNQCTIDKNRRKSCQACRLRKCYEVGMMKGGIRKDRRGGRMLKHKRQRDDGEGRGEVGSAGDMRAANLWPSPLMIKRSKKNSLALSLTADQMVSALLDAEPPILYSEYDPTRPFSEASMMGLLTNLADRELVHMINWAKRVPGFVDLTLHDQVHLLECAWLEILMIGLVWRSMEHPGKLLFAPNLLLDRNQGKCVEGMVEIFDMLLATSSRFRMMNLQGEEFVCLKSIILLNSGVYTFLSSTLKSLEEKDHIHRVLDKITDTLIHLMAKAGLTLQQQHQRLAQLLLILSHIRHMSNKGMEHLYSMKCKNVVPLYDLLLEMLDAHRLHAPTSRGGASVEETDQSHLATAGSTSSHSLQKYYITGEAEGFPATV
Test [9] in a line: qHTS assay to identify small molecule antagonists of the estrogen receptor alpha (ER-alpha) signaling pathway using the BG1 cell line (AID 743080; calls by dose curve;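 also: BG1 cells stimulated with 17beta-estradiol alongside compound; nearly all actives have a fitted effect of over 25% in size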; also: potency is read from the fitted curve at half-maximal effect). The procedure, abridged:
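BG1-Luc-4E2 cells (endogenous full-length ER-alpha, stable 4×ERE-luciferase) were starved 5 days in phenol-red-free medium with 10% charcoal-stripped FBS, plated 24 h, then given compound plus 17beta-estradiol for 21.5 h at 37 C; ONE-Glo luminescence read after 30 min.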

Values without a mark were called inactive. The source made the active and inactive calls. Unless noted, calls follow the shape of the dose curve; as a rule, active = well fitted curve in the direction sought with a large enough effect in the repeat runs; inconclusive = weak or mixed curves; inactive = no such curve, though single readings can be large; an effect the other way counts as inactive or inconclusive.
% is scaled to controls: 0 for no effect and ±100 for the full control effect.

Chain of Aromatase (Homo sapiens) (P11511 whole entry, looked up): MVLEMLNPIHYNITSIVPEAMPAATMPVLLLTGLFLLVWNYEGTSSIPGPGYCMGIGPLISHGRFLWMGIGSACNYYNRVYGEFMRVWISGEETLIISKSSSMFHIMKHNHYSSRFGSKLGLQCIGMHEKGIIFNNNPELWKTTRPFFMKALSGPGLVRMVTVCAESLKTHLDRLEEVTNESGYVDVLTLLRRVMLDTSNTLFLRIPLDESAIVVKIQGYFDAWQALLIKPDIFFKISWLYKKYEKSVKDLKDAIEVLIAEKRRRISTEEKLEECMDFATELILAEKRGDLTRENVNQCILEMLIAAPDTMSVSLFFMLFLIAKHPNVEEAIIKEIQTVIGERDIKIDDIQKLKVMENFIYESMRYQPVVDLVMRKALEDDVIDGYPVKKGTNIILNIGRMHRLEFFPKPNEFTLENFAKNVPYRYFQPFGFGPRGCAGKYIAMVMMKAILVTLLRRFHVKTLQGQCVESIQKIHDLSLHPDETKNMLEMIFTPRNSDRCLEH

Regarding `CC1CCCCC1NC(=O)Nc1ccccc1` (stereo unspecified), the Potency result (in test [1]; in [2]; in [3]; in test [5]; in test [6]; with Aromatase (Homo sapiens)) was “inactive” throughout. Also, the Potency entry in test [7] is “inactive”. In test [4], the outcome was inactive.
Turning to `O=C1OC(c2ccc(O)c(S(=O)(=O)O)c2)(c2ccc(O)c(S(=O)(=O)O)c2)c2c(Br)c(Br)c(Br)c(Br)c21`, the Potency entry (in [1]; in test [2]; in [3]; in test [5]; in test [9]; with Aromatase (Homo sapiens)) was “inactive” throughout. In addition, the Potency result in [7] is “inactive”. Further, in test [4], the call was inactive. The activation in test [8] (at 70.3 µM (top of the series)) was -0.304%.
In the case of `ClC(Cl)Br`, the Potency result in [1], in [2], in test [3], in test [5], in test [9] and in test [6] was “inactive” each time. For the same molecule, the Potency result (in the test with Aromatase (Homo sapiens); in test [7]) was “inactive” throughout. The molecule was classed as inactive in test [4].
`C[C@@H]1CN(C2CCC(C#N)(c3ccc(F)cc3)CC2)CC[C@]1(C(=O)O)c1ccccc1` (stereo partly specified): the Potency entry (in test [1]; in test [2]; in [5]; in [9]; in [6]; with Aromatase (Homo sapiens)) was “inactive” throughout. Further, the Potency result in test [7] was “inactive”. In addition, in [4], the molecule was classed as inactive. Moreover, the activation in test [8] (at 32.5 µM (top of the series)) is -0.22%.
As to `CC(CC(C#N)(c1ccccc1)c1ccccc1)N(C)C` (stereo unspecified), in test [1], the Potency is 30.5 µM (active). In addition, the Potency entry (in test [2]; in [5]; in test [9]; in [6]; in the test with Aromatase (Homo sapiens); in test [7]) was “inactive” in each case. In [4], the result was inactive. Besides, the activation in test [8] (at 70.3 µM (top of the series)) is -6.75%.
As for `C=C(C)[C@@H]1CC=C(C=O)CC1`, the Potency result (in test [1]; in test [2]; in test [5]; in test [9]; in test [6]; with Aromatase (Homo sapiens)) was “inactive” each time. Moreover, the Potency entry in [7] is “inactive”. Besides, the molecule was classed as inactive in [4]. For the same molecule, the activation in test [8] (at 70.3 µM (top of the series)) was 3.7%.
As for `N#CCBr`, the Potency entry (in [1]; in test [2]; in test [5]; in [9]; in [6]; in the test with Aromatase (Homo sapiens)) was “inactive” in each case. Also, the Potency result in [7] was “inactive”. The molecule was classed as inactive in test [4]. Also, the activation in test [8] (at 95 µM (top of the series)) is 0.199%.
On to `CCS(=O)(=O)C(C)(C)S(=O)(=O)CC`, for which the Potency result (in test [1]; in test [2]; in test [5]; in [9]; in test [6]; with Aromatase (Homo sapiens)) was “inactive” throughout. Moreover, in test [7], the Potency result is “inactive”. Further, the molecule was classed as inactive in test [4]. Besides, the activation in test [8] (at 70.3 µM (top of the series)) is 0.0569%.
For `CCOc1nc(C(Cl)(Cl)Cl)ns1`, the Potency result (in [1]; in test [2]; in test [5]; in test [9]; in test [6]; with Aromatase (Homo sapiens)) was “inactive” in each case. In addition, the Potency entry in [7] was “inactive”. Further, the result in test [4] was inactive. In addition, in test [8] (at 70.3 µM (top of the series)), the activation was 4.23%.
Take `ClC(Cl)C(Cl)Cl`: the Potency result (in [1]; in [2]; in [5]; in [9]; in [6]; with Aromatase (Homo sapiens)) was “inactive” in each case. Also, the Potency result in [7] was “inactive”. Besides, in [4], the call was inactive. Further, the activation in test [8] (at 95 µM (top of the series)) was -0.198%.
Turning to `CCOP(=S)(OCC)Oc1ncn(-c2ccccc2)n1`, the Potency result (in [1]; in test [2]; in [5]; in test [9]; in test [6]; with Aromatase (Homo sapiens)) was “inactive” in each case. In addition, the Potency result in test [7] is “inactive”. In addition, the call in [4] was inactive. For the same molecule, the Potency in test [8] is 54.5 µM (active).
As to `O=C(O)C(Br)CBr` (stereo unspecified), the Potency entry (in [1]; in test [2]; in [5]; in test [9]; in test [6]; in the test with Aromatase (Homo sapiens)) was “inactive” each time. Further, the Potency entry in test [7] is “inactive”. Also, the molecule was called inactive in [4]. For the same molecule, the activation in test [8] (at 95 µM (top of the series)) was -6.3%.
Consider `NC(=S)C(N)=S`, for which the Potency entry (in test [1]; in test [2]; in [5]; in [9]; in test [6]; in the test with Aromatase (Homo sapiens)) was “inactive” in each case. In [7], the Potency result was “inactive”. The molecule was classed as inactive in test [4]. For the same molecule, the activation in [8] (at 70.3 µM (top of the series)) is -1.3%.
Regarding `OCCBr`, the Potency result (in test [1]; in [2]; in test [5]; in [9]; in test [6]; with Aromatase (Homo sapiens)) was “inactive” throughout. Besides, the Potency entry in test [7] is “inactive”. Moreover, the outcome in [4] was inactive. For the same molecule, the activation in test [8] (at 70.3 µM (top of the series)) was 6.61%.
Take `C#C[C@]1(O)C=C[C@H]2[C@@H]3CCC4=CC(=O)CC[C@@H]4[C@H]3CC[C@@]21CC`: the figures for the Potency in test [1], in test [5] and in test [8] were 11.9 µM (active), 0.535 µM [inconclusive] (active) and 0.168 µM (active), respectively. Besides, the Potency entry (in test [2]; in test [9]; in test [6]; with Aromatase (Homo sapiens); in test [7]) was “inactive” throughout. The molecule was called inactive in [4].
On to `O=C(O)c1ccc2[nH]cc(CCCCN3CC=C(c4ccccc4)CC3)c2c1`, for which the Potency entry (in [1]; in test [2]; in test [5]; in test [9]; in [6]; in the test with Aromatase (Homo sapiens)) was “inactive” in each case. Also, in [7], the Potency entry is “inactive”. In test [4], the call was inactive. Besides, in [8] (at 70.3 µM (top of the series)), the activation is -2.02%.
Turning to `Cc1ncc(CNC(=O)N(CCCl)N=O)c(N)n1`, the Potency result (in test [1]; in test [2]; in test [5]; in test [9]; in test [6]; with Aromatase (Homo sapiens)) was “inactive” each time. The Potency result in [7] is “inactive”. For the same molecule, the molecule was called inactive in [4]. For the same molecule, the activation in [8] (at 70.3 µM (top of the series)) was 12.7%.
In the case of `CCCCN(CCCCO)N=O`, the Potency result (in test [1]; in test [2]; in [5]; in [9]; in test [6]; in the test with Aromatase (Homo sapiens)) was “inactive” throughout. In addition, in test [7], the Potency entry is “inactive”. Also, the outcome in test [4] was inactive. In addition, the activation in test [8] (at 70.3 µM (top of the series)) is -3.24%.
With `CC(C)NCC(O)c1ccc(N)c(C#N)c1` (stereo unspecified), the Potency entry (in test [1]; in [2]; in test [5]; in test [9]; in [6]; in the test with Aromatase (Homo sapiens)) was “inactive” throughout. In test [7], the Potency entry was “inactive”. Further, the molecule was called inactive in [4]. Moreover, the activation in test [8] (at 70.3 µM (top of the series)) was -15.4%.
Turning to `Fc1ccc(C2(Cn3cncn3)OC2c2ccccc2Cl)cc1` (stereo unspecified), the Potency in test [1] is 30.6 µM (active); in [9], 68.6 µM (active); with Aromatase (Homo sapiens), 3.86 µM (active). For the same molecule, the Potency entry in test [2], in test [5], in [6] and in test [7] was “inactive” each time. Also, the outcome in [4] was inactive. Further, the activation in test [8] (at 70.3 µM (top of the series)) is -28.4%.
`CCC/C(=N\OCC)C1=C(O)CC(CC(C)SCC)CC1=O` (stereo unspecified): the Potency result (in [1]; in test [2]; in [5]; in test [9]; in test [6]; in the test with Aromatase (Homo sapiens)) was “inactive” in each case. Further, the Potency result in [7] is “inactive”. Also, in test [4], the call was inactive. For the same molecule, the activation in [8] (at 95 µM (top of the series)) is -1.67%.
With `CCCCP(CCCC)CCCC`, the Potency result (in test [1]; in test [2]; in test [5]; in test [9]; in test [6]; in the test with Aromatase (Homo sapiens)) was “inactive” in each case. In addition, in test [7], the Potency result is “inactive”. Besides, in test [4], the molecule was classed as inactive. The activation in [8] (at 70.3 µM (top of the series)) is 0.877%.
On to `N#CC(Cl)(Cl)Cl`, for which the Potency entry (in test [1]; in test [2]; in test [5]; in [9]; in test [6]; with Aromatase (Homo sapiens)) was “inactive” in each case. In test [7], the Potency entry was “inactive”. Besides, the molecule was classed as inactive in test [4]. For the same molecule, the activation in test [8] (at 70.3 µM (top of the series)) is -6.23%.
